PubChem BioAssay (NCI)
Compounds without any hit were thinned out: in the full panel of roughly 83,000, 20% have a hit.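 Each cell line was grown in a 96-well plate and treated with one concentration of compound for 48 hours. Values below 10 were considered active.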 Values without a mark were called inactive. Calls of active or inactive are those of the source.

Key:
Assay in all cases: NCI-60 one-dose screen, 48 h (100 = growth as untreated, 0 = no growth, -100 = all killed)
Details in all cases: 10 µM unless noted
NCI-H23 lung = test system: NCI-H23 lung
NCI-H226 lung = test system: NCI-H226 lung
NCI-H322M lung = test system: NCI-H322M lung
HOP-62 NSCLC = test system: HOP-62 NSCLC
NCI-H460 lung = test system: NCI-H460 lung
HOP-92 NSCLC = test system: HOP-92 NSCLC
NCI-H522 lung = test system: NCI-H522 lung
A549/ATCC NSCLC = test system: A549/ATCC NSCLC
786-0 renal = test system: 786-0 renal
COLO 205 colon = test system: COLO 205 colon
DU-145 prostate = test system: DU-145 prostate
K-562 leukemia = test system: K-562 leukemia
MALME-3M melanoma = test system: MALME-3M melanoma
MDA-MB-231 breast = test system: MDA-MB-231 breast
RXF 393 renal = test system: RXF 393 renal
SF-268 CNS = test system: SF-268 CNS
SF-295 CNS = test system: SF-295 CNS
SF-539 CNS = test system: SF-539 CNS
UACC-257 melanoma = test system: UACC-257 melanoma
M14 melanoma = test system: M14 melanoma

| SMILES | growth (NCI-H23 lung) | growth (NCI-H226 lung) | growth (NCI-H322M lung) | growth (HOP-62 NSCLC) | growth (NCI-H460 lung) | growth (HOP-92 NSCLC) | growth (NCI-H522 lung) | growth (A549/ATCC NSCLC) | growth (786-0 renal) | growth (COLO 205 colon) | growth (DU-145 prostate) | growth (K-562 leukemia) | growth (MALME-3M melanoma) | growth (MDA-MB-231 breast) | growth (RXF 393 renal) | growth (SF-268 CNS) | growth (SF-295 CNS) | growth (SF-539 CNS) | growth (UACC-257 melanoma) | growth (M14 melanoma) |
| --- | --- | --- | --- | --- | --- | --- | --- | --- | --- | --- | --- | --- | --- | --- | --- | --- | --- | --- | --- | --- |
| Clc1ccc2c(NCCNC34CC5CC(CC(C5)C3)C4)ccnc2c1 | -73.2% (active) | -24.4% (active) | -61.7% (active) | -76.7% (active) | -63.1% (active) | -64.7% (active) | -76.7% (active) | -33% (active) | -79.8% (active) | -58.1% (active) | -42.7% (active) | 2.05% (active) | -80.4% (active) | -72.1% (active) | -86.4% (active) | -62.2% (active) | -90.9% (active) | -89.7% (active) | -66.3% (active) | -83.5% (active) |
| Cc1ccc2c(c1)nc(-c1ccccc1)n2CC(=O)N=Nc1c(O)[nH]c2ccc(Cl)cc12 | -66% (active) | -53.5% (active) | -53.8% (active) | -79.7% (active) | -68.9% (active) | -74.2% (active) | -75% (active) | -18.7% (active) | -92% (active) | -87.6% (active) | -38% (active) | -3.37% (active) | -28.6% (active) | -80.5% (active) | -88.4% (active) | 2.28% (active) | -62.4% (active) | -90.3% (active) | -28.2% (active) | -28.4% (active) |
| COc1ccc(-c2cc(-c3cc(OC)c(OC)c(OC)c3)[nH]c(=O)c2C#N)cc1 | 86% | 23.4% | 5.73% (active) | 12.9% | 52.4% | -33.5% (active) | 50.6% | 59.3% | -65.4% (active) | 130% | 93% | 79.1% | 29.7% | 1.65% (active) | 14.6% | 54.3% | 59.1% | -18.3% (active) | 96.4% | 96.7% |
| Cc1nn(-c2ccccc2)c2ncn(CC(=O)N/N=C/c3ccccc3O)c(=O)c12 | 40.7% | 47.6% | 39.1% | 27.4% | 17.7% | 55.8% | 21% | 38.9% | 37.2% | 10.3% | 51.6% | 26.5% | 55.9% | 35.9% | 42.2% | 38.9% | 24.9% | 46.7% | 54.9% | 45.2% |
| COc1c2c(cc3c1C(CCc1ccccc1)N(C)CC3)OCO2 (stereo not given) | 5.64% (active) | -1.8% (active) | 28.7% | 36.6% | 1.55% (active) | 1.44% (active) | 11.4% | 21.4% | 12.6% | -56.5% (active) | 23.2% | 6.06% (active) | -65.8% (active) | -11.7% (active) | -12.1% (active) | 23.2% | -70.1% (active) | -40.2% (active) | 16.6% | -26.4% (active) |
| COc1ccc2oc(=O)c(-c3csc(N/N=C(\C)c4cc(OC)c(OC)c(OC)c4)n3)cc2c1 | 84% | 89.7% | 96.8% | 109% | 79.1% | 96.8% | 85.8% | 101% | 90.5% | 99.8% | 101% | 92.3% | 85% | 86.8% | 85.7% | 99.3% | 92% | 103% | 106% | 91.9% |
| C[C@@H]1[C@H]2C[C@@H](C[C@H]1NCc1nc3ccccc3n1C1CCCCCC1)C2(C)C | 33% | 57.2% | 95.4% | 88.3% | 56.3% | 28.9% | 22.9% | 71.8% | 63.4% | 58.7% | 88.3% | 24.1% | 51.4% | 77.8% | 19% | 75.6% | 57.6% | 77.1% | 64.7% | 61% |
| O=C1CC(c2ccc(I)cc2)OC2C=Cc3ccccc3C12 (stereo not given) | 98.2% | 90.7% | 103% | 98.7% | 108% | 101% | 86.9% | 102% | 99.2% | 118% | 106% | 102% | 94.3% | 97.6% | 107% | 114% | 99.9% | 106% | 113% | 108% |
